Source: PubChem BioAssay (EPA / NIEHS)
Values joined by “and” are separate entries in the source; they are usually repeats but may differ in a detail not shown here. Equal entries are not always repeated. Some structures have more than one record in an assay (separate samples or runs), and their calls can disagree. Active and inactive are the calls of the source. The calls were made as follows: active = hit-call score of the fitted dose curve at least 0.9, where 1 is the maximum; inactive = score below 0.9.

Key:
[1] = read-out: Tissue plasminogen activator (tPA), PLAT (gene 5327); experiment: BSK_BE3C_tPA: BioMAP Diversity Plus: BE3C Assay for Tissue plasminogen activator (tPA) Biomarker Activity (AID 2283041); details: primary human bronchial epithelial cells; actives raise or lower the signal
Summary of the method: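 Human primary bronchial epithelial cells were dosed with chemical and tPA biomarker levels measured by ELISA 24 hours later. Activity was fitted bidirectionally against DMSO as negative control and baseline.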

[2] = read-out: Interleukin-8 (IL8), CXCL8 (gene 3576); experiment: BSK_CASM3C_IL8: BioMAP Diversity Plus: CASM3C Assay for Interleukin-8 (IL8) Biomarker Activity (AID 2283042); details: primary human coronary artery smooth muscle cells; actives raise or lower the signal;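 also: IL-8 protein level quantified by ELISA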
[3] = read-out: Human Leukocyte Antigen - DR isotype (HLADR), HLA-DRA (gene 3122); experiment: BSK_CASM3C_HLADR: BioMAP Diversity Plus: CASM3C Assay for Human Leukocyte Antigen - DR isotype (HLADR) Biomarker Activity (AID 2283043); details: primary human coronary artery smooth muscle cells; actives raise or lower the signal;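 also: cell-surface HLA-DR protein level quantified by ELISA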
[4] = read-out: Macrophage colony-stimulating factor (MCSF), CSF1 (gene 1435); experiment: BSK_CASM3C_MCSF: BioMAP Diversity Plus: CASM3C Assay for Macrophage colony-stimulating factor (MCSF) Biomarker Activity (AID 2283044); details: primary human coronary artery smooth muscle cells; actives raise or lower the signal;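 also: M-CSF protein amount quantified by ELISA after 24 h exposure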
[5] = read-out: Low-density lipoprotein receptor (LDLR), LDLR (gene 3949); experiment: BSK_CASM3C_LDLR: BioMAP Diversity Plus: CASM3C Assay for Low-density lipoprotein receptor (LDLR) Biomarker Activity (AID 2283045); details: primary human coronary artery smooth muscle cells; actives raise or lower the signal;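 also: LDLR protein level on the cell surface quantified by ELISA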
[6] = read-out: Monocyte Chemoattractant Protein-1 (MCP1), CCL2 (gene 6347); experiment: BSK_CASM3C_MCP1: BioMAP Diversity Plus: CASM3C Assay for Monocyte Chemoattractant Protein-1 (MCP1) Biomarker Activity (AID 2283046); details: primary human coronary artery smooth muscle cells; actives raise or lower the signal;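 also: MCP-1 level quantified by ELISA 24 h after dosing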
[7] = BSK_CASM3C_Proliferation: Cell Proliferation Assessment in the BioMAP Diversity Plus: CASM3C Assay (AID 2283047); details: primary human coronary artery smooth muscle cells;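 also: sulforhodamine B total protein stain as relative cell number at 560 nm; sub-confluent cells exposed 48 h before staining; fitted both ways against DMSO so gain or loss of cell number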
[8] = read-out: Monokine induced gamma interferon (MIG), CXCL9 (gene 4283); experiment: BSK_CASM3C_MIG: BioMAP Diversity Plus: CASM3C Assay for Monokine induced gamma interferon (MIG) Biomarker Activity (AID 2283048); details: primary human coronary artery smooth muscle cells; actives raise or lower the signal;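 also: MIG protein level measured by ELISA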
[9] = read-out: serum amyloid A (SAA), SAA1 (gene 6288); experiment: BSK_CASM3C_SAA: BioMAP Diversity Plus: CASM3C Assay for serum amyloid A (SAA) Biomarker Activity (AID 2283049); details: primary human coronary artery smooth muscle cells; actives raise or lower the signal;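 also: SAA protein level quantified by ELISA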
[10] = BSK_CASM3C_SRB: Viability Assessment in the BioMAP Diversity Plus: CASM3C Assay (AID 2283050); details: primary human coronary artery smooth muscle cells;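 also: total protein by SRB staining as cytotoxicity measure in parallel cultures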
[11] = read-out: Thrombomodulin, THBD (gene 7056); experiment: BSK_CASM3C_Thrombomodulin: BioMAP Diversity Plus: CASM3C Assay for Thrombomodulin Biomarker Activity (AID 2283051); details: primary human coronary artery smooth muscle cells; actives raise or lower the signal;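 also: thrombomodulin protein level measured by ELISA 24 h after dosing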
[12] = read-out: Tissue Factor, F3 (gene 2152); experiment: BSK_CASM3C_TissueFactor: BioMAP Diversity Plus: CASM3C Assay for Tissue Factor Biomarker Activity (AID 2283052); details: primary human coronary artery smooth muscle cells; actives raise or lower the signal;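 also: cell surface tissue factor protein level read by ELISA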
[13] = read-out: Interferon-gamma inducible Protein 10 (IP10), CXCL10 (gene 3627); experiment: BSK_hDFCGF_IP10: BioMAP Diversity Plus: hDFCGF Assay for Interferon-gamma inducible Protein 10 (IP10) Biomarker Activity (AID 2283053); details: primary human foreskin fibroblasts; actives raise or lower the signal
Summary of the method: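 Human foreskin fibroblast primary cells (hDFCGF system) were dosed with chemical and assayed at 24 h; IP-10 measured by ELISA. Activity fitted bidirectionally relative to DMSO negative control as baseline.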

[14] = read-out: Urokinase-type plasminogen activator receptor (uPAR), PLAUR (gene 5329); experiment: BSK_CASM3C_uPAR: BioMAP Diversity Plus: CASM3C Assay for Urokinase-type plasminogen activator receptor (uPAR) Biomarker Activity (AID 2283054); details: primary human coronary artery smooth muscle cells; actives raise or lower the signal;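 also: cell-surface uPAR protein level quantified by ELISA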
[15] = read-out: Vascular cell adhesion molecule 1 (VCAM1), VCAM1 (gene 7412); experiment: BSK_CASM3C_VCAM1: BioMAP Diversity Plus: CASM3C Assay for Vascular cell adhesion molecule 1 (VCAM1) Biomarker Activity (AID 2283055); details: primary human coronary artery smooth muscle cells; actives raise or lower the signal;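 also: VCAM-1 protein level quantified by ELISA on the cells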
[16] = read-out: Collagen III, COL3A1 (gene 1281); experiment: BSK_hDFCGF_CollagenIII: BioMAP Diversity Plus: hDFCGF Assay for Collagen III Biomarker Activity (AID 2283056); details: primary human foreskin fibroblasts; actives raise or lower the signal
Summary of the method: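 Response relative to DMSO, fitted in both directions, reflects ELISA-measured collagen III in human primary skin fibroblasts 24 h after compound addition.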

[17] = read-out: Epidermal growth factor receptor (EGFR), EGFR (gene 1956); experiment: BSK_hDFCGF_EGFR: BioMAP Diversity Plus: hDFCGF Assay for Epidermal growth factor receptor (EGFR) Biomarker Activity (AID 2283057); details: primary human foreskin fibroblasts; actives raise or lower the signal
Summary of the method: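 Primary human foreskin fibroblasts were exposed to compound for 24 h, after which cell-surface EGFR was quantified by ELISA. Activity was fitted bidirectionally against the DMSO negative control as baseline.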

[18] = read-out: Interleukin-8 (IL8), CXCL8 (gene 3576); experiment: BSK_hDFCGF_IL8: BioMAP Diversity Plus: hDFCGF Assay for Interleukin-8 (IL8) Biomarker Activity (AID 2283058); details: primary human foreskin fibroblasts; actives raise or lower the signal
Summary of the method: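 Fibroblast monolayers (human foreskin, hDFCGF) received test chemical for 24 h before ELISA detection of IL-8; either increases or decreases relative to DMSO count as activity.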

[19] = BSK_hDFCGF_Proliferation: Cell Proliferation Assessment in the BioMAP Diversity Plus: hDFCGF Assay (AID 2283059); details: primary human foreskin fibroblasts;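 also: curves fitted for both rise and fall of signal versus DMSO baseline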
Summary of the method: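 Primary human foreskin fibroblasts, sub-confluent; […]; 10% TCA fix, 0.1% SRB stain, A560 total protein. Gain/loss fitted bidirectionally vs DMSO control.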

[20] = read-out: Macrophage colony-stimulating factor (MCSF), CSF1 (gene 1435); experiment: BSK_hDFCGF_MCSF: BioMAP Diversity Plus: hDFCGF Assay for Macrophage colony-stimulating factor (MCSF) Biomarker Activity (AID 2283060); details: primary human foreskin fibroblasts; actives raise or lower the signal
Summary of the method: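 fibroblasts (human foreskin, primary), 24 h post-dose; M-CSF by ELISA; bidirectional fit, DMSO = baseline.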

Measured: AC50

Nc1ncc([N+](=O)[O-])s1
inactive: all assays above

CCNc1nc(NC(C)(C)C)nc(SC)n1
inactive: all assays above

CC1(C)Cc2cccc(O)c2O1
inactive: all assays above

Oc1c(I)cc(I)cc1I
active: [1] 3.34 µM | [14] 0.191 µM | [16] 4.24 µM | [19] 8.03 µM
inactive: all other assays above

COP(=S)(OC)Oc1ccc(S(=O)(=O)N(C)C)cc1
active: [19] 28.2 µM
inactive: all other assays above

O=C(O)CCC(F)(C(F)(F)F)C(F)(F)F
active: [4] 23.9 µM | [9] 17.9 µM | [13] 1.93 µM | [15] 0.25 µM | [20] 5.95 µM
inactive: [1] | [2] | [3] | [4] | [5] | [6] | [7] | [8] | [9] | [10] | [11] | [12] | [13] | [14] | [15] | [16] | [17] | [18] | [19] | [20]

BrCCBr
active: [7] 0.197 µM
inactive: all other assays above

CCOC(=O)/C=C(C)/C=C/C[C@@H](C)CCCC(C)C
inactive: [2] | [17] | [18]
active: [1] 9.78 µM | [3] 18.5 µM | [4] 26.6 µM | [5] 27.2 µM | [6] 31.9 µM | [7] 29 µM | [8] 30 µM | [9] 33.1 µM | [10] 31 µM | [11] 35.8 µM | [12] 20 µM | [13] 31.4 µM | [14] 30.9 µM | [15] 20 µM | [16] 8.64 µM | [19] 9.55 µM | [20] 20 µM

NC(=S)Nc1ccccc1
inactive: all assays above

Cc1ccccc1N
inactive: all assays above

O=C1C2(Cl)C3(Cl)C4(Cl)C(Cl)(Cl)C5(Cl)C3(Cl)C1(Cl)C5(Cl)C24Cl (centres undefined)
active: [1] 3 µM | [2] 35.6 µM | [3] 14.9 µM | [4] 26.6 µM | [5] 10.5 µM | [6] 31.3 µM | [7] 6.61 µM | [8] 34.2 µM | [9] 23.3 µM | [10] 24 µM | [11] 33.6 µM | [12] 19.3 µM | [13] 4.03 µM | [14] 18 µM | [15] 29 µM | [16] 3.46 µM | [17] 2.09 µM | [18] 14.3 µM | [19] 1.42 µM | [20] 21.9 µM

Nc1ccc(-c2ccc(N)c(Cl)c2)cc1Cl
active: [12] 11.6 µM | [19] 0.922 µM
inactive: all other assays above

COC(=O)c1sccc1S(=O)(=O)NC(=O)Nc1nc(C)nc(OC)n1
inactive: all assays above

CC(C)c1ccc(CO)cc1
inactive: all assays above

CCC(C)(C)c1ccc(O)c(C(C)(C)CC)c1
active: [1] 26.6 µM | [2] 38.7 µM | [3] 16.4 µM | [4] 28.9 µM | [5] 33.8 µM | [6] 34.6 µM | [7] 14.3 µM | [8] 35.8 µM | [9] 30 µM | [10] 13 µM | [11] 33.8 µM | [12] 11.4 µM | [13] 6.49 µM | [14] 31.4 µM | [15] 12.2 µM | [16] 7.28 µM | [18] 10.4 µM | [19] 9.6 µM | [20] 8.2 µM
inactive: [17]

CC(=O)OC(c1ccccc1)C(Cl)(Cl)Cl (centres undefined)
active: [19] 31 µM and 25.6 µM
inactive: all other assays above

O=C(O)C(F)(F)C(F)(F)C(F)(F)C(F)(F)C(F)(F)C(F)(F)F
inactive: all assays above

Cn1sc(Cl)cc1=O
active: [7] 6.81 µM | [13] 28.2 µM | [15] 20 µM | [16] 33.6 µM | [17] 33.6 µM | [18] 37.9 µM | [19] 1.77 µM | [20] 25.6 µM
inactive: all other assays above

C[C@@H]1C[C@@H]([C@H](O)CC2CC(=O)NC(=O)C2)C(=O)[C@@H](C)C1
active: [1] 2.91 µM | [2] 6.03 µM | [3] 1.84 µM | [4] 4.28 µM | [5] 0.791 µM | [6] 9.46 µM | [7] 1.63 µM | [8] 1.78 µM | [10] 8.63 µM | [13] 2.32 µM | [14] 3.8 µM | [15] 0.926 µM | [18] 7.54 µM | [19] 4.27 µM | [20] 4.1 µM
inactive: [9] | [11] | [12] | [17]

O=c1[nH]c(=O)[nH]c(=O)[nH]1
inactive: all assays above

CCC(=O)C(CC(C)N(C)C)(c1ccccc1)c1ccccc1 (centres undefined)
inactive: all assays above

Oc1ccc(-c2ccccc2)cc1
active: [4] 32.5 µM | [5] 3.97 µM | [7] 6 µM | [10] 3.97 µM | [12] 20 µM
inactive: all other assays above
